Laboratory results: PubChem BioAssay (EPA / NIEHS)
Records with an inconclusive call do not appear. The source made the active and inactive calls. How the source made its calls: active means hit-call score of the fitted dose curve at least 0.9, where 1 is the maximum; inconclusive means response in the unintended direction; inactive means score below 0.9.

What follows are compounds tested against Oxysterols receptor LXR-beta (Homo sapiens) (UniProt P55055) (assay: ATG_LXRb_TRANS: Attagene TRANS-FACTORIAL HepG2 Assay for human Liver X Receptor beta (LXRb) (AID 2282981)). Conditions: HepG2 Attagene TRANS GAL4-LXRb reporter, mRNA.
Method in brief: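 HepG2 cells transiently transfected with GAL4-UAS reporter units for chimeric NR-Gal4 proteins, dosed for 24 h. Reporter transcripts measured by RT-PCR and capillary electrophoresis; gain-of-signal fitting relative to DMSO.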

Chain of Oxysterols receptor LXR-beta (Homo sapiens) (P55055 whole entry, looked up, the tested form may be a part): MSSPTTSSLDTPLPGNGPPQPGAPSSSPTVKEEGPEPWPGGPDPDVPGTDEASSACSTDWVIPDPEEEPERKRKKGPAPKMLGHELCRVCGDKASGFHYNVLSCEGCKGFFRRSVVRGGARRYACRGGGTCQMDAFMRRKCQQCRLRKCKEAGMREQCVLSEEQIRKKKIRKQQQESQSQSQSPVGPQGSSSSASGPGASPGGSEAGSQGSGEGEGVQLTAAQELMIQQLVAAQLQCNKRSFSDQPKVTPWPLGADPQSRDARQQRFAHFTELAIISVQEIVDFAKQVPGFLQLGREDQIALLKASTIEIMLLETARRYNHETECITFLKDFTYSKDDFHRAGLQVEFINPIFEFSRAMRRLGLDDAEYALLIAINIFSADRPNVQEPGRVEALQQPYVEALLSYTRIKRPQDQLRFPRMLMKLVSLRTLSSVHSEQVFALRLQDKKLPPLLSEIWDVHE

outcome, inactive:
C=C(C)CCO
CCC(C)OC(=O)c1ccc(O)cc1 (stereo not drawn)
CC(=O)[C@H]1[C@H](C#N)C[C@H]2[C@@H]3CC=C4C[C@@H](O)CC[C@]4(C)[C@H]3CC[C@@]21C
CCCOC(=O)CCCCC(=O)OCCC
CNC(=S)NN
CCCCCCCCCCCCCCCC(=O)OCC
O=C(O)CCCC[C@@H]1SC[C@@H]2NC(=O)N[C@@H]21
CC(=O)OCC(=O)[C@@]12N=C(C)O[C@@H]1C[C@H]1[C@@H]3CCC4=CC(=O)C=C[C@]4(C)[C@H]3[C@@H](O)C[C@@]12C
Cc1ccc([N+](=O)[O-])cc1S(=O)(=O)O
CC=CC(=O)N(CC)c1ccccc1C
Nc1ccc2cc3ccccc3cc2c1
CN(C)CCCN(C)C
O=C(Nc1ccccc1)c1ccccc1O
CCCCCC/C=C/C=O
CC1(C)O[C@@H]2C[C@H]3[C@@H]4C[C@H](F)C5=CC(=O)CC[C@]5(C)[C@H]4[C@@H](O)C[C@]3(C)[C@]2(C(=O)CO)O1
O=C1CCCN1CCO
C=CC(C)(CCC=C(C)C)OC(=O)CC(C)C (stereo not drawn)
CCCCCCCOC(=O)CCC
O=c1cc(-c2ccccc2)oc2ccccc12
O=C(c1ccccc1)c1ccc(O)c(O)c1O
CC(=O)NS(=O)(=O)c1ccc(N)cc1
C=C(C)C(=O)OCCO
C[C@]12CCC(=O)C=C1CC[C@@H]1[C@@H]2C(=O)C[C@@]2(C)[C@H]1CC[C@]2(O)C(=O)CO
